FXN GAA850 act = activators of GAA850 frataxin (FXN) promoter; HEK293 lucGAA850 FXN promoter luciferase reporter, 24 h; percent of 10 µM SAHA response; hit rate 0.56% among 360,000; activation, % at 6 µM;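 active = activation above the average of all compounds screened plus 3 SD, cutoff fixed separately per campaign, cut at about 7.5% in these data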;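 note: 0% = DMSO wells and 100% = 10 µM SAHA wells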
HSF1 inhib = HSF1 inhibition | activity change, negative = inhibition, % at 7.5 µM (by protocol) | hit rate 0.77% among 300,000 | NIH3T3-HGL HSE-luciferase, MG132-induced, luminescence 8 h; active compounds read low;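 active = more than half of replicate wells show activity change below -50%, luminescence cut by over half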;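 note: luciferase reports HSF-1 transcriptional activity via heat shock element; 0% = median of DMSO wells and -100% = zero luminescence signal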
DAX1 inh = inhibitors of human orphan nuclear receptor DAX1 (NR0B1) | HEK293 Gal4-DAX1 luciferase reporter, luminescence | inhibition, % at 6.75 µM | hit rate 0.99% among 340,000 | AID 504766;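 active = inhibition above the mean over all tested compounds plus 3 SD, cut at about 4.2% in these data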;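 note: 0% = DAX1-transfected cells with DMSO and 100% = empty-vector control cells with DMSO; inhibition shows as a rise in luminescence from relieved DAX1 repression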
Target sequence (P51843 207-470 limits assumed): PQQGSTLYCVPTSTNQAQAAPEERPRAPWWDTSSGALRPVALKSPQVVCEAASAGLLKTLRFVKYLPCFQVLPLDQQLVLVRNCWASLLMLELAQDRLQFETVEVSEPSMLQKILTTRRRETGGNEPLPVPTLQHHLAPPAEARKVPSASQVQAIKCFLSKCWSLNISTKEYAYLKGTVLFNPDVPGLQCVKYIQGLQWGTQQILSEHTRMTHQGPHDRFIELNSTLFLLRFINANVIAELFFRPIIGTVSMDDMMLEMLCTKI
HSF-1 act = increases HSF-1 driven luciferase reporter signal; NIH3T3-HGL HSF-1 luciferase reporter, MG132, 8 h; 100% = twice DMSO control signal; hit rate 1.7% among 300,000; activation, % at 9 µM;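 active = mean replicate activation of at least 50% with a set share of replicates each reaching 50%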;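 note: 0% = median of the neutral control wells and 100% = twice that signal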
AHR act = activators of human aryl hydrocarbon receptor; P35869; AHR-responsive luciferase reporter cells, luminescence; activation, % at 5 µM; hit rate 2.5% among 320,000; in the data active = activation above about 47%;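 note: 0% = vehicle wells and 100% = reference agonist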
GAA30 counter = GAA30 FXN promoter activation counter-screen. shares compounds with FXN GAA850 act. HEK293 lucGAA30 FXN promoter luciferase, 24 h; DMSO = 0%, 5 µM ipriflavone = 100%. activation, % at 6 µM. hit rate 66% among 1,900. AID 588350;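 active = mean activation above the mean of solvent-only control wells plus 3 SD, cut at about 22% in these data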;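 note: counterscreen of GAA850 promoter hits where activity marks nonselective or luminescence artifacts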
GAA850 confirm = confirmation of GAA850 frataxin (FXN) promoter activators | shares compounds with FXN GAA850 act | HEK293 lucGAA850 FXN promoter luciferase reporter, 24 h; 100% = activation by SAHA | activation, % at 6 µM | hit rate 86% among 1,900 | AID 588351;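 active = mean activation above a set limit taken from the primary screen, cut at about 8% in these data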;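 note: 0% = DMSO wells and 100% = 10 µM SAHA wells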
Numbers without * were called inactive; ! = a repeat was not active. Only some compounds are listed: those with a hit (about 5.4% of all), similar ones and a draw of the others.

CCCCC1(Cc2ccc([N+](=O)[O-])cc2)C(=O)N(c2ccccc2)N(c2ccccc2)C1=O was read as FXN GAA850 act 9.5*, HSF1 inhib 2, DAX1 inh -2, HSF-1 act 4, AHR act -2, GAA30 counter 14 and GAA850 confirm 7.
`COc1ccc(-c2nc(N=Nc3ccc(O)cc3)n[nH]2)cc1` gave FXN GAA850 act 0, HSF1 inhib 5, DAX1 inh -1, HSF-1 act 23 and AHR act 19.
For Cc1ccccc1Nc1nc(N)nc(-c2oc3ccccc3c2C)n1 the results were FXN GAA850 act 8.6*, HSF1 inhib 43, HSF-1 act 72*, AHR act -6, GAA30 counter 101* and GAA850 confirm 52*.
`Cc1ccccc1NC(=O)C1CCN(C(=O)N2CCOc3ccccc32)CC1` gave FXN GAA850 act -3, HSF1 inhib 1, DAX1 inh 0, HSF-1 act 2 and AHR act -1.
Screening CCC(C)[C@H](NS(=O)(=O)c1ccc(C)cc1)C(=O)N1CCC(C(=O)N2CCC(C(N)=O)CC2)CC1 (stereo partly specified) returned FXN GAA850 act 19*, HSF1 inhib -1, DAX1 inh 3, HSF-1 act 11, AHR act -1, GAA30 counter 22 and GAA850 confirm 6.
For CC(C)(C)[C@H]1COC(=O)[C@H](NC(=O)OCC2c3ccccc3-c3ccccc32)C/C=C\C[C@@H](CC(=O)N(CCO)Cc2ccccc2)C(=O)N1 the results were FXN GAA850 act -2, DAX1 inh 0 and AHR act 0.
`CC[C@@]12C(=O)N(c3ccc(OC)cc3)C(=O)N1[C@H](c1ccc(Cl)cc1)[C@@H]1C(=O)N(C3CCCCC3)C(=O)[C@@H]12` gave FXN GAA850 act 10*, HSF1 inhib 6, DAX1 inh 0, HSF-1 act -1, AHR act 1, GAA30 counter 30* and GAA850 confirm 7.
CCN(CC)S(=O)(=O)c1ccc(N2CCCC2)c(NC(=O)Cc2cc(OC)c(OC)c(OC)c2)c1 was read as FXN GAA850 act 8.4*, HSF1 inhib 1, DAX1 inh 4.7*, HSF-1 act -6, AHR act -1, GAA30 counter 32* and GAA850 confirm 8.4*.
For Cc1ccc(NC(=O)CNCc2cccs2)cc1Br the results were FXN GAA850 act 2, HSF1 inhib 12, DAX1 inh -1, HSF-1 act 7 and AHR act 1.
Screening CC(C)(C)c1ccc2c(c1)C(=O)c1ccccc1C2=O returned FXN GAA850 act 7.9*, HSF1 inhib -3, DAX1 inh 4, HSF-1 act 4, AHR act 46, GAA30 counter 111* and GAA850 confirm 38*.
Screening O=C(N/N=C/C=C\c1ccco1)c1ccccn1 returned FXN GAA850 act 7.7*, HSF1 inhib 33, DAX1 inh 2, HSF-1 act 62*, AHR act 2, GAA30 counter 63* and GAA850 confirm 38*.
For N=C1SCC(=O)N1c1nc(-c2ccccc2)cs1 the results were FXN GAA850 act 7, HSF1 inhib 9, DAX1 inh 2, HSF-1 act 31 and AHR act 12.
`O=C(Nc1cccn2nc(COCCO)nc12)C(c1ccccc1)c1ccccc1` gave FXN GAA850 act 0.
For CCOC(=O)c1c(NC(=O)CSc2nnc(-c3c[nH]c4ccccc34)n2CCOC)sc2c1CCCCC2 the results were FXN GAA850 act 17*, HSF1 inhib -18, DAX1 inh -1, HSF-1 act -15, AHR act 3, GAA30 counter 5 and GAA850 confirm 8.2*.
`CC(C)=CC(=O)NCCc1ccccc1` gave FXN GAA850 act 15*, HSF1 inhib 14, DAX1 inh 2, HSF-1 act 28, AHR act 6, GAA30 counter 75* and GAA850 confirm 20*.
Screening Cc1c(C(=O)N(CC(C)C)c2c(N)n(Cc3ccccc3)c(=O)[nH]c2=O)sc2nc3n(c(=O)c12)CCC3 returned FXN GAA850 act 2, HSF1 inhib -2, DAX1 inh -1, HSF-1 act -3 and AHR act 0.
Screening CC(=O)c1cccc(Nc2nc(-c3ccccc3)cs2)c1 returned FXN GAA850 act 7.8*, HSF1 inhib 5, DAX1 inh 1, HSF-1 act 23, AHR act 56*, GAA30 counter 101* and GAA850 confirm 28*.
O=[N+]([O-])c1ccc2nc(Cl)nc(-c3ccccc3)c2c1 was read as FXN GAA850 act 0, HSF1 inhib -12, DAX1 inh -1 and HSF-1 act -13.
O=C(N/N=C/c1ccccn1)c1ccc(Cl)cc1 was read as FXN GAA850 act 12*, HSF1 inhib 16, DAX1 inh 1, HSF-1 act 24, AHR act 8, GAA30 counter -77 and GAA850 confirm -20.
CC(=O)Nc1ccccc1Nc1nc(NCCO)nc(N2CCCC2)n1 was read as FXN GAA850 act 1, HSF1 inhib -2, DAX1 inh 0, HSF-1 act -6 and AHR act 6.
NC[C@H](O)c1ccc(O)c(O)c1 was read as FXN GAA850 act 7.6*, DAX1 inh 2, AHR act -1, GAA30 counter 12 and GAA850 confirm 6.
For Cc1cc(NCCN2CCOCC2)n2ncc(-c3ccccc3)c2n1 the results were FXN GAA850 act 1, HSF1 inhib -9, DAX1 inh 3, HSF-1 act 6 and AHR act 39.
CCN(CC)S(=O)(=O)c1cc(NC(=O)CSCc2c(C)noc2C)ccc1C was read as FXN GAA850 act 8.4*, DAX1 inh -1, AHR act 0, GAA30 counter 10 and GAA850 confirm 8.2*.
For CCOC(=O)c1sc(NC(=O)CSc2nc(-c3ccco3)cc(C(F)(F)F)n2)c(C(=O)OCC)c1C the results were FXN GAA850 act -2 and DAX1 inh 3.
Cc1cccc(Nc2nc(N)c(C#N)c(CC#N)c2C#N)c1 was read as FXN GAA850 act 8.2*, HSF1 inhib 0, DAX1 inh 0, HSF-1 act -5, AHR act 50*, GAA30 counter 27* and GAA850 confirm 17*.
For O=C(CC1SC(N2CCCC2)=NC1=O)Nc1ccc(C(=O)NCCOc2ccccc2F)cc1 (stereo unspecified) the results were FXN GAA850 act 4 and DAX1 inh -1.

Source: PubChem
